Reference: PubChem BioAssay (Tox21)
Several values for one entry are separate records, joined by “and”; a condition that tells them apart may be missing. Equal entries are not always repeated. Results filed as inconclusive are left out. Where a call stands in place of a potency, no number is given. A structure can be active in one record and inactive in another. Activity calls are given as the source filed them. Unless noted, calls come from the whole dose curve; as a rule, active = well fitted curve in the direction sought with a large enough effect in the repeat runs; inconclusive = weak or mixed curves; inactive = no such curve, though single readings can be large; an effect the other way counts as inactive or inconclusive.

Tests used:
[1] = target: Aryl hydrocarbon receptor (Homo sapiens) (UniProt P35869); test: qHTS assay to identify small molecule that activate the aryl hydrocarbon receptor (AhR) signaling pathway (AID 743085); note: nearly all actives have a fitted effect of over 15% in size; note: potency is the fitted concentration of half-maximal effect;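 for activation: HG2L7.5c1 human HepG2 liver cells with stably integrated DRE-driven firefly reporter; series mostly up to about 70 µM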
How it was run: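 HepG2 cells stably carrying a 20-DRE firefly luciferase reporter (HG2L7.5c1) treated with compound for 24 hr at 37C. Luciferase read by ONE-Glo luminescence, with CellTiter-Fluor viability read first.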

[2] = qHTS assay to identify small molecule that activate the aryl hydrocarbon receptor (AhR) signaling pathway - cell viability counter screen (AID 743086);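 note: HepG2 liver cells carrying the AhR DRE luciferase reporter; series mostly up to about 70 µM; nearly all actives have a fitted effect of over 45% in size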
How it was run: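 Cytotoxicity counter screen: CellTiter-Fluor signal (30 min, 37 C) in 4000 HepG2 cells/well carrying the DRE-luciferase reporter, following 24 h compound exposure at 37 C.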

[3] = target: Peroxisome proliferator-activated receptor gamma (Homo sapiens) (UniProt P37231); test: qHTS assay to identify small molecule agonists of the peroxisome proliferator-activated receptor gamma (PPARg) signaling pathway (AID 743094; active = well fitted activation curve with a large enough effect in the signal ratio in the repeat runs, not every such curve was filed as active; the % refers to the signal ratio)
How it was run: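 Compounds dissolved in DMSO were added to PPARg UAS-bla HEK293H cells for 17 h at 37C, and reporter expression was quantified by fluorescence intensity after 1 h with LiveBLAzer B/G FRET substrate.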

[4] = target: Peroxisome proliferator-activated receptor gamma (Homo sapiens) (UniProt P37231); test: qHTS assay to identify small molecule antagonists of the peroxisome proliferator-activated receptor gamma (PPARg) signaling pathway (AID 743191; calls by dose curve; note: series mostly up to about 63 µM; nearly all actives have a fitted effect of over 30% in size)
How it was run: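 Beta-lactamase reporter under UAS control in HEK293H PPARg-bla cells; compound treatment 17 h at 37C. Read-out: fluorescence intensity after 1 h room-temperature incubation with LiveBLAzer B/G FRET substrate.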

[5] = qHTS assay to identify small molecule antagonists of the peroxisome proliferator-activated receptor gamma (PPARg) signaling pathway - cell viability counter screen (AID 743194); note: nearly all actives have a fitted effect of over 55% in size
How it was run: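 Viability was measured as CellTiter-Glo luminescence in GeneBLAzer PPARg UAS-bla HEK293H cells. These cells had been exposed 17 h at 37 C to compounds together with rosiglitazone at 50 nM final, with the beta-lactamase readout taken in the same wells.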

[6] = qHTS assay for small molecule agonists of the antioxidant response element (ARE) signaling pathway (AID 743202; active = well fitted activation curve with a large enough effect in the signal ratio in the repeat runs, not every such curve was filed as active; the % refers to the signal ratio; note: potency is the fitted concentration of half-maximal effect)
How it was run: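 Quantitative high-throughput format in HepG2 cells bearing an integrated ARE-beta-lactamase reporter. Compound exposure lasted 16 h at 37 C, and fluorescence was read 2 h after adding LiveBLAzer B/G substrate at room temperature.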

[7] = qHTS assay for small molecule agonists of the antioxidant response element (ARE) signaling pathway - cell viability counter screen (AID 743203; calls by dose curve; note: nearly all actives have a fitted effect of over 55% in size)
How it was run: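 Following 16 hrs of compound treatment at 37C, HepG2 cells with an ARE-controlled beta-lactamase gene were lysed with CellTiter-Glo. Luminescence was read after 30 min at room temperature.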

[8] = qHTS assay for small molecule activators of the heat shock response signaling pathway - cell viability counter screen (AID 743209); note: nearly all actives have a fitted effect of over 50% in size
How it was run: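 Readout: CellTiter-Glo luminescence, 30 min at room temperature. System: HSE-bla HeLa cells, 1500/well, plated overnight. Treatment: compounds in DMSO, 5 h at 37 C.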

[9] = qHTS assay for small molecule activators of the heat shock response signaling pathway (AID 743210; active = well fitted activation curve with a large enough effect in the signal ratio in the repeat runs, with a control signal flat, not every such curve was filed as active; the % refers to the signal ratio; note: potency is the fitted concentration of half-maximal effect;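 for activation: HeLa cells with beta-lactamase reporter driven by heat shock elements; series mostly up to about 63 µM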)
How it was run: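 HeLa HSE-bla cells, overnight plating; cpd in DMSO 5 h, 37 C; LiveBLAzer B/G FRET substrate 2.5 h RT; fluorescence intensity read.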

[10] = qHTS assay to identify small molecule agonists of the peroxisome proliferator-activated receptor delta (PPARd) signaling pathway - cell viability counter screen (AID 743211); note: nearly all actives have a fitted effect of over 55% in size
How it was run: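 PPARd-bla HEK293H cells (3000/well) were pre-incubated 5 h at 37 C, then exposed to compound for 17 h at 37 C. After 2 h with LiveBLAzer substrate, CellTiter-Glo was added to the same wells; luminescence read after 30 min at room temperature.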

Sequence of Aryl hydrocarbon receptor (Homo sapiens) (P35869 whole entry, looked up): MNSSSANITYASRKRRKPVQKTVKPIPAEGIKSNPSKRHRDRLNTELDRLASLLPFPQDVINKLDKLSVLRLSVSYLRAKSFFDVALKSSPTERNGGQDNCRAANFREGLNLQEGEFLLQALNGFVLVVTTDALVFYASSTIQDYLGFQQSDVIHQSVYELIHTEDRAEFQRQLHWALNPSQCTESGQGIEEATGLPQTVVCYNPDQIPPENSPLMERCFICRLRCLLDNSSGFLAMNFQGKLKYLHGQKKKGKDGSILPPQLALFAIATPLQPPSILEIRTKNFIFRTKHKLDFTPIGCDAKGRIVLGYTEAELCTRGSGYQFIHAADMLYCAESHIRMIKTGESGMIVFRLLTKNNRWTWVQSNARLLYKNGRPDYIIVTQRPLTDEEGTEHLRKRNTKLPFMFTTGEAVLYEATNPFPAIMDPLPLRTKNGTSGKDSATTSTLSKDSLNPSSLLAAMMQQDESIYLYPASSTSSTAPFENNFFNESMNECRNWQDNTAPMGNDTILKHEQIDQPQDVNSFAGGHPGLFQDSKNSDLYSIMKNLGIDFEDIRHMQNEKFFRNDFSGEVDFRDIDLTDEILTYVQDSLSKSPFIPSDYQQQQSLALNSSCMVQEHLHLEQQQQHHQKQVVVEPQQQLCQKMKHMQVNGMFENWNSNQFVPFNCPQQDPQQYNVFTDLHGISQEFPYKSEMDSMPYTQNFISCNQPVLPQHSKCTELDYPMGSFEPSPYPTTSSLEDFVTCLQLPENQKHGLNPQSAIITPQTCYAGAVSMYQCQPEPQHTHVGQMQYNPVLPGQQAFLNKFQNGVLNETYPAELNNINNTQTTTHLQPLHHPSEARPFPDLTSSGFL
Sequence of Peroxisome proliferator-activated receptor gamma (Homo sapiens) (P37231 whole entry, looked up): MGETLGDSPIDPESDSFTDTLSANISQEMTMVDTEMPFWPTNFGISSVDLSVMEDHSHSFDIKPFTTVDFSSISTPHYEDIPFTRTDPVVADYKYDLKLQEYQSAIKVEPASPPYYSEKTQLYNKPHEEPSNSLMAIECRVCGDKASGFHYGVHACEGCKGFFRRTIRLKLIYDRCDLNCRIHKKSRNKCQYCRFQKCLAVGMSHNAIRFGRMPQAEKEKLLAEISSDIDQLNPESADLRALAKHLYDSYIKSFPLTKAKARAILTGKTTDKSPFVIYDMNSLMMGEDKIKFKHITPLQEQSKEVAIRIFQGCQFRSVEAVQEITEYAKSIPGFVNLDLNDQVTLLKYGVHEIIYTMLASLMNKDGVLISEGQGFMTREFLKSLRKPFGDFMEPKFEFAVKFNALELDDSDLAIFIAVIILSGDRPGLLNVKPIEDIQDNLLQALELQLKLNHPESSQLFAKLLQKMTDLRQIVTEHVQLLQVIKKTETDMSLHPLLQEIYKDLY

Row | Compound | Potency [1] | Potency [2] | outcome [3] | Potency [4] | Potency [5] | Potency [6] | Potency [7] | Potency [8] | Potency [9] | Potency [10]
1 | CCC(CO)(CO)CO | inactive | inactive | inactive | inactive | inactive | inactive | inactive | inactive | inactive | inactive
2 | CC(=O)c1ccc[nH]1 | inactive | inactive | inactive | inactive | inactive | inactive | inactive | inactive | inactive | inactive
3 | COc1ccc(C(=O)NCc2ccc(OCCN(C)C)cc2)cc1OC | inactive | inactive | inactive | inactive | inactive | inactive | inactive | inactive | inactive | inactive
4 | CN=C(N)NC(=O)Nc1c(C)cccc1C | inactive | inactive | inactive | inactive | inactive | inactive | inactive | – | inactive | inactive
5 | CCCCCc1ccco1 | inactive | inactive | – | – | – | – | – | – | – | –
6 | C1CCCCC1 | inactive | inactive | inactive | inactive | inactive | inactive | inactive | inactive | inactive | inactive
7 | COc1ccc2nc(S(=O)Cc3ncc(C)c(OC)c3C)[nH]c2c1 (configuration not stated) | 48 µM (active) | inactive | inactive | inactive | inactive | 17 µM (active) and 16.8 µM (active) | inactive | inactive | 30.5 µM (active) and inactive | inactive
8 | CC(C)c1ccc(C#N)cc1 | inactive | inactive | inactive | inactive | inactive | inactive | inactive | inactive | inactive | inactive
9 | C/C(C=O)=C\c1ccccc1 | inactive | inactive | inactive | inactive | inactive | – | inactive | inactive | inactive | inactive
10 | O=C(O)CN1C(=O)c2cccc3cccc(c23)C1=O | inactive | inactive | inactive | inactive | inactive | inactive | inactive | inactive | inactive | inactive
11 | CCC(CO)(CO)[N+](=O)[O-] | inactive | inactive | inactive | inactive | inactive | inactive | inactive | inactive | inactive | inactive
12 | CC12CC3CC(C)(C1)CC(N)(C3)C2 | inactive | inactive | inactive | inactive | inactive | inactive | inactive | inactive | inactive | inactive
13 | CC(C)N=C=NC(C)C | inactive | inactive | inactive | inactive | inactive | inactive | inactive | inactive | inactive | inactive
14 | Nc1ccc(NC(=O)c2ccc(N)cc2)cc1 | inactive | inactive | inactive | inactive | inactive | inactive | inactive | inactive | inactive | inactive
15 | CC(C)(C(=O)c1cccnc1)c1cccnc1 | inactive | inactive | inactive | inactive | inactive | inactive | inactive | inactive | inactive | inactive
16 | COc1cc(NC(C)CCCN)c2ncccc2c1 (configuration not stated) | inactive | inactive | inactive | inactive | inactive | inactive | inactive | inactive | inactive | inactive
17 | CCc1ccc(C)cc1 | inactive | inactive | inactive | inactive | inactive | inactive | inactive | inactive | inactive | inactive
18 | O=C1CC[C@@H](C(=O)O)N1 | inactive | inactive | inactive | inactive | inactive | inactive | inactive | inactive | inactive | inactive
19 | Cc1cn([C@H]2C[C@H](F)[C@@H](CO)O2)c(=O)[nH]c1=O | inactive | inactive | inactive | inactive | inactive | inactive | inactive | inactive | inactive | inactive
20 | O=C(O)CO | inactive | inactive | inactive | inactive | inactive | – | inactive | inactive | inactive | inactive
21 | CCCCCCCC(=O)OCCCCCC | inactive | inactive | inactive | inactive | inactive | inactive | inactive | inactive | inactive | inactive
22 | FC(F)(F)C(F)(F)C(F)(F)C(F)(F)CCI | inactive | inactive | inactive | inactive | inactive | inactive | inactive | inactive | – | inactive
23 | O=S(=O)(Cl)c1c(Cl)cccc1Cl | inactive | inactive | inactive | inactive | inactive | inactive | inactive | inactive | inactive | inactive
24 | CC(=O)OCC1=C(C(=O)O)N2C(=O)[C@@H](NC(=O)CSc3ccncc3)[C@H]2SC1 | inactive | inactive | inactive | inactive | inactive | – | inactive | inactive | inactive | inactive
25 | CC(C)COC(=O)COc1cc(Cl)c(Cl)cc1Cl | inactive | inactive | inactive | inactive | inactive | – | inactive | inactive | inactive | inactive

Row | Compound | Potency [1] | Potency [2] | outcome [3] | Potency [4] | Potency [5] | Potency [6] | Potency [7] | Potency [8] | Potency [9] | Potency [10]
26 | CC[C@@H](CO)NCCN[C@@H](CC)CO | inactive | inactive | inactive | inactive | inactive | inactive | inactive | inactive | inactive | inactive
27 | CCN(CC)C(=O)N1CCN(C)CC1 | inactive | inactive | inactive | inactive | inactive | inactive | inactive | – | inactive | inactive
28 | O=C(/C=C/c1ccc([N+](=O)[O-])cc1)c1ccccc1 | inactive | inactive | inactive | inactive | inactive | inactive | inactive | – | inactive | –
29 | CCC(C)(C)C(=O)O | inactive | inactive | inactive | inactive | inactive | inactive | inactive | inactive | inactive | inactive
30 | CC(=O)OCCC(C)CC(C)(C)C (configuration not stated) | inactive | inactive | inactive | inactive | inactive | inactive | inactive | inactive | inactive | inactive
31 | C=Cc1ccc(OC(C)=O)cc1 | inactive | inactive | inactive | inactive | inactive | – | inactive | inactive | inactive | inactive
32 | Nc1nc2ccc(OC(F)(F)F)cc2s1 | 10.6 µM (active) | inactive | inactive | inactive | inactive | inactive | inactive | inactive | inactive | inactive
33 | CCOCCC(=O)OCC | inactive | inactive | inactive | inactive | inactive | inactive | inactive | inactive | inactive | inactive
34 | CCN(CC)CCOC(=O)C(c1ccccc1)c1ccccc1 | inactive | inactive | inactive | inactive | inactive | inactive | inactive | inactive | inactive | inactive
35 | O=c1[nH][nH]c(=O)c2cc([N+](=O)[O-])ccc12 | inactive | inactive | inactive | inactive | inactive | inactive | inactive | inactive | inactive | inactive
36 | COc1ccc(C)cc1 | inactive | inactive | inactive | inactive | inactive | inactive | inactive | inactive | – | inactive
37 | CCCCCCOC(=O)CCCCC | inactive | inactive | inactive | inactive | inactive | inactive | inactive | inactive | inactive | inactive
38 | CC(C)N(C)C | inactive | inactive | inactive | inactive | inactive | inactive | inactive | inactive | inactive | inactive
39 | CC(O)Cn1cnc2c1c(=O)n(C)c(=O)n2C (configuration not stated) | inactive | inactive | inactive | – | inactive | inactive | inactive | inactive | inactive | inactive
40 | CC(=O)NCCO | inactive | inactive | inactive | inactive | inactive | – | inactive | inactive | inactive | inactive
41 | c1ccc2sc(SSc3nc4ccccc4s3)nc2c1 | inactive | inactive | inactive | – | inactive | 13 µM (active) | inactive | inactive | – | –
42 | CC(=O)C(=O)CC(C)C | inactive | inactive | inactive | – | inactive | inactive | inactive | inactive | – | inactive
43 | CC(C)(C)C1(CCc2ccc(Cl)cc2)CO1 (configuration not stated) | inactive | inactive | inactive | – | inactive | inactive | inactive | inactive | inactive | inactive
44 | CC(CO)(CO)C(=O)O | inactive | inactive | inactive | – | inactive | inactive | inactive | – | inactive | inactive
45 | O=C1OC[C@H](Cc2cccc(O)c2)[C@H]1Cc1cccc(O)c1 | inactive | inactive | inactive | inactive | – | inactive | inactive | inactive | inactive | inactive
46 | OCC(CO)n1cnc(-c2ccc(F)cc2)c1-c1ccnc(Oc2ccccc2)n1 | inactive | inactive | inactive | inactive | inactive | – | inactive | inactive | inactive | inactive
47 | CC1=C2[C@@H]([C@H](C)CC[C@H]2/C=C(\C)C(=O)O)[C@H](O)C1 | inactive | inactive | inactive | – | inactive | inactive | inactive | inactive | – | inactive
48 | CC(C)OC(=O)c1ccccc1C(=O)OC(C)C | inactive | inactive | inactive | – | inactive | inactive | inactive | inactive | inactive | inactive
49 | CCCCCCCCCCCCCCN(C)C | inactive | inactive | inactive | – | inactive | inactive | inactive | inactive | inactive | inactive
50 | COc1cc(S(=O)(=O)Nc2ccccc2)c(OC)cc1N | inactive | inactive | inactive | inactive | – | – | – | inactive | inactive | inactive
